This is a sample that favours compounds with a hit; in the whole collection about 21% have one here.
Pf growth 48h = inhibits P. falciparum growth in the first generation, 48 h; P. falciparum luciferase growth in erythrocytes, 48 h; Potency, µM (series often up to 28.7 µM), most hits filed as inhibitors; hit rate 5.9% among 310,000
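First compound was added to culture medium, then infected red cells at 0.1% parasitemia and 2% hematocrit (final). After incubation at 37 C under 5% CO2, luciferase detection reagent was dispensed and light output recorded.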
Cycloheximide cs = affects cycloheximide protein synthesis inhibition readout, counter-screen. cell reporter, cycloheximide protein synthesis inhibition counterscreen. max response, %. hit rate 12% among 300,000. AID 2314; in the data active = max response mostly above about 13%, no sharp cut-off; inactive = mostly below about 14%; note: read at 38.3 µM for the half of the compounds with a filed dose
Pf growth 96h = P. falciparum growth inhibition at 96 hours; P. falciparum luciferase reporter growth, 96 h; Potency, µM (doses to about 28.7 µM), actives largely listed as inhibitors; hit rate 6.9% among 320,000; AID 504834
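Two-generation exposure (96 h) targets delayed-death phenotype. Reporter parasites carrying integrated firefly luciferase, in red cells at 2% hematocrit and 0.05% parasitemia final, kept at 37 C, 5% CO2; luminescence loss indicates inhibition.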
Shiga inhibitor = inhibitors of Shiga toxin in Vero cells; hit rate 9.2% among 290,000; inhibition, % at 38.7 µM; Vero cells, Shiga toxin protein synthesis inhibition reporter; in the data active = inhibition mostly above about 28%, no sharp cut-off; inactive = mostly below about 43%
A number is an active result; - = inactive; ? = inconclusive; . = not tested or not shown; [ ] = another dose, or the depositor's remark. Unless noted, calls come from the whole dose curve; as a rule, active = well fitted inhibition curve with a large enough effect; inconclusive = small, poorly fitted or top-dose-only effect, or another doubt; inactive = no such curve, though single readings can be large or run the other way.

SMILES	Pf growth 48h	Cycloheximide cs	Pf growth 96h	Shiga inhibitor
CC(C)Cn1c(N)c(C(=O)COC(=O)Cc2cccs2)c(=O)n(C)c1=O	-	-	-	-
CN(Cc1cccc(F)c1)C(=O)c1ccc(S(=O)(=O)N2CCOCC2)cc1	?	.	-	.
Cc1cnc(CNC(=O)c2ccc3oc(Cc4ccc(Cl)cc4)nc3c2)cn1	-	-	?	-
O=C(COc1ccccc1[N+](=O)[O-])Nc1ccc(N2CCN(C(=O)c3cccs3)CC2)cc1	10µM	-	-	-
COCCNC(=O)/C(C#N)=C/c1ccc(O)cc1	-	19	-	-
CCN(c1ccccc1)S(=O)(=O)c1ccc(C(=O)Nc2nnc(C3CC3)o2)cc1	9.28µM	-	?	-
COc1ccccc1Nc1ncc(C(=O)N2CCN(Cc3ccc(OC)c(OC)c3OC)CC2)c2ccccc12	?	-	?	-
Oc1cccc(NC(=S)Nc2ccc(SC(F)F)cc2)c1	-	21.3	-	-
CCn1cc(SCC(=O)NCC2CCCO2)c2ccccc21 (stereo not drawn)	-	6.6	-	-
O=C(CSc1nnc(C2COc3ccccc3O2)o1)N1CCN(c2ccccc2)CC1 (stereo not drawn)	-	-	-	-
COc1ccc(-c2cc(OC)c3c(C)oc(C)c3c(=O)c2)cc1OC	4.7µM	-	-	-
O=C(OCC(=O)c1ccc[nH]1)c1cncc(Br)c1	-	.	-	.
Cc1cc(C(=O)OC(C(=O)Nc2ccc(C)c(Cl)c2)c2ccccc2)c(C)o1 (stereo not drawn)	10µM	-	?	-
O=c1c2ccccc2nc(/C=C/c2ccc([N+](=O)[O-])o2)n1-c1ccc(O)cc1	9.28µM	-	?	-
COc1ccc(OC)c(S(=O)(=O)n2nnc3cc(Cl)ccc32)c1	-	-	-	-
COc1ccc2nc3c(nc2c1)CCCC3	-	33	-	-
Cc1ccc(C(C)C)c(OCc2ccc(C(=O)N/N=C/c3ccc(C(=O)O)cc3)cc2)c1	?	11	-	-
C=CC[N+]1(CC#CCOC(c2ccccc2)c2ccccc2)CCOCC1	?	-	2.6µM	-
O=C(/C=C/c1ccco1)c1ccc(O)cc1	-	38	-	-
N#C/C(=C\c1ccc2c(c1)OCCO2)C(=O)NC1CCCCC1	-	39	-	-
CCOc1ccc(-c2nnn(CC(=O)c3ccc4c(c3)OCCO4)n2)cc1	-	-	?	-
COc1cc(OC)c2ccc(=O)oc2c1C(CC(=O)N1CCOCC1)c1ccc2c(c1)OCO2 (stereo not drawn)	-	-	?	-
CCOc1ccccc1NC(=O)CSc1nnnn1-c1ccc(C(=O)OC)cc1	-	-	4.1µM	-
CCCN1C(=O)C2(C(C(=O)c3ccc(C)o3)=C(O)C(=O)N2CCCOC)c2ccccc21 (stereo not drawn)	-	-	-	-
O=C(NCc1ccncc1)Nc1cccc(Cl)c1	-	16	.	-
SMILES	Pf growth 48h	Cycloheximide cs	Pf growth 96h	Shiga inhibitor
CN(C(=O)c1ccc2ccccc2c1)c1ccccn1	-	30	-	-
CN1CCN(C2=C(NS(=O)(=O)c3ccccc3)C(=O)c3ccccc3C2=O)CC1	4.1µM	-	?	-
Cn1c(SCC(=O)N2CCCc3ccccc32)nnc1-c1ccccc1	?	-	?	-
Cc1noc(C)c1C(=O)Nc1sc(C)c(-c2ccccc2)c1C#N	-	-	.	-
Cc1ccc2cc(C=O)c(N3CCOCC3)nc2c1C	-	-	-	.
Cc1cc(C)c(S(=O)(=O)Nc2ccnc(-c3cccnc3)n2)c(C)c1	-	-	-	-
C=CCn1c(COc2cccc(C)c2)nnc1SC(C)C(=O)NC1CC1 (stereo not drawn)	?	.	13µM	.
COc1ccccc1NS(=O)(=O)c1cccc(C(=O)N/N=C/c2cn(-c3ccccc3)nc2-c2ccccc2)c1	2.1µM	-	2.9µM	-
O=C(N/N=C/c1ccc(F)cc1)c1ccncc1	-	-	-	.
COc1cccc(CN2CCN(Cc3nc(-c4cccs4)oc3C)CC2CCO)c1 (stereo not drawn)	9.28µM	-	?	-
Cc1c(C)c2ccc(OC(C)C(=O)N3CC[C@@]4(O)CCCC[C@H]4C3)cc2oc1=O (stereo partly drawn)	-	-	9.3µM	-
CS(=O)(=O)N(CC(=O)NCCSCc1cccc(Cl)c1)c1ccccc1F	-	-	-	.
COc1ccc(NS(=O)(=O)c2cn(C)cn2)cc1OC	-	-	-	-
COc1ccc(OC)c(NC(=O)Cn2nc(C)c3ccccc3c2=O)c1	-	-	?	-
O=C(c1ccc(Br)o1)N1N=C(c2ccc(Cl)cc2)CC1c1ccco1 (stereo not drawn)	?	-	9.3µM	-
CC(=O)Nc1nc(COc2ccccc2)cs1	-	44	?	64
COc1cccc(CN(C)c2nc(-c3cccs3)nc3ccccc23)c1	?	-	-	-
O=C(CCN1CCOCC1)N1c2ccccc2Sc2ccc(Cl)cc21	-	-	-	-
COc1ccc(NC(=O)CCCN2C(=O)C3CC=CCC3C2=O)cc1 (stereo not drawn)	-	24	10µM	40
Cc1cc(=O)[nH]c(SCC(=O)Nc2nc(-c3ccccc3)c(-c3ccccc3)o2)n1	-	16	-	-
C/C(=N\Nc1cc(-c2ccccc2)nc(-c2ccccc2)n1)c1ccc(O)c(C)c1	?	20.4	-	73.2
COc1cccc(C(CNC(=O)C(c2ccccc2)c2ccccc2)N(C)C)c1 (stereo not drawn)	-	-	-	-
C=CCCC(=O)N1CCC(n2nccc2NC(=O)c2ccc(OC)cc2)CC1	-	37	12µM	-
COc1cccc(Nc2cc(C)c3ccccc3n2)c1	-	25	?	66
O=C(COc1ccc(Cl)cc1)N(Cc1ccc(F)cc1)C1CCS(=O)(=O)C1 (stereo not drawn)	-	-	?	-
SMILES	Pf growth 48h	Cycloheximide cs	Pf growth 96h	Shiga inhibitor
CON(C)C(=O)Nc1ccc(Br)cc1	.	-	.	-
Clc1ccccc1/C=N/N1CCN(Cc2ccccc2)CC1	-	-	?	.
Cc1cccc(N2CCN(C(=O)C3COc4ccccc4O3)CC2)c1C (stereo not drawn)	?	24	?	52
CCOC(=O)c1nn(-c2ccccc2C)c(=O)cc1OCC(=O)N1CCN(c2ccccc2)CC1	-	.	-	.
CC(NC(=O)c1ccccc1)C(=O)N/N=C/c1cccc([N+](=O)[O-])c1 (stereo not drawn)	-	17	-	-
Cc1ccc(C)n1-c1ccc(C(=O)NN)s1	?	26	?	26
CN(C)C(=O)COc1ccc2ccc(=O)oc2c1	-	-	-	-
COc1ccc2cc(CN(CCc3ccccc3)Cc3nnnn3CC3CCCO3)c(=O)[nH]c2c1 (stereo not drawn)	9.3µM	-	-	-
COc1ccc(CCC(=O)OCC(=O)c2cccc(OC)c2)cc1	-	-	-	-
CCOc1ccc(C(=O)N/N=C(\c2ccccc2)c2ccccn2)cc1	13µM	42	12µM	61
c1cc2c(cnc3cscc32)s1	-	16.3	-	-
Cc1ccc(SCC(=O)NCCc2ccc(F)cc2)cc1	-	-	-	-
CC(=O)ONC(=Nc1ccccc1)c1nonc1N	-	-	-	-
O=C(O)c1ccccc1C(=O)NCc1c(Cl)cccc1Sc1ccc(Cl)cc1	-	-	-	-
COc1cccc(C(c2nnnn2Cc2ccco2)N2CCN(c3cccc(C)c3C)CC2)c1OC (stereo not drawn)	9.3µM	-	-	58
Cc1cc(C(=O)O)ccc1-c1ccc(/C=C2\NC(=O)N(Cc3ccc(F)cc3)C2=O)o1	?	-	?	-
CCc1c2c(nc3ccc4c(c13)OCCO4)-c1nc3ccccc3c(=O)n1C2	.	-	.	-
O=C(Cn1cnc2ccc(Cl)cc2c1=O)NC1CCS(=O)(=O)C1 (stereo not drawn)	-	.	-	.
